IL1B secr inh: qHTS for Inhibitors of Inflammasome Signaling: IL-1-beta AlphaLISA Primary Screen. THP-1 LPS/ATP IL-1B secretion, AlphaLISA, 16 h; hits give low values. activity change, % at 57.5 µM. actives 4.7% (n = 360,000); in the data active = activity change below about -50%; inconclusive = mostly about -30% to -49%
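Secreted IL-1B measured by AlphaLISA bead assay after 16 h compound exposure of THP-1 cells; compounds (final up to 57.5 uM) added 1 h before LPS (250 ng/mL) and ATP (1.25 mM) stimulation; lower signal means less secretion.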
ELG1 repair inh: qHTS screen for small molecules that inhibit ELG1-dependent DNA repair in human embryonic kidney (HEK293T) cells expressing luciferase-tagged ELG1; HEK293T ELG1-luciferase reporter, luminescence, 16 h; DNA damage induced by 5-fluorouridine; Potency, µM (series often up to 46.1 µM), usual class: inhibitors; actives 2.3% (n = 330,000); AID 504467, 2011; also: nearly all actives have a fitted effect of over 55% in size
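DMSO vehicle served as the neutral condition. Each well held 2,000 cells given 5-fluorouridine plus compound; after 16 hr at 37 °C/5% CO2, ONE-Glo was added and luciferase measured 30 min later.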
HT1080NT lethal: qHTS for induction of synthetic lethality in tumor cells producing 2HG: qHTS for the HT-1080-NT fibrosarcoma cell line | Potency, µM (series often up to 46.1 µM), hits mostly cytotoxic | HT-1080-NT fibrosarcoma viability, CellTiter-Glo ATP luminescence, 48 h | actives 1.6% (n = 360,000) | AID 686970, 2013;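 also: NT is the 2HG producing partner of a matched IDH1 knockdown line; nearly all actives have a fitted effect of over 55% in size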
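750 cells/well, RPMI + 5% FBS; 2 h settle, compound pin-transfer, 48 h at 37 degrees C. CellTiter-Glo 10 min RT, luminescence. Normalized to DMSO and media-only wells.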
HT1080 IDH1KD tx: qHTS for induction of synthetic lethality in tumor cells producing 2HG: qHTS for the HT-1080-IDH1KD cell line; actives 2% (n = 360,000); HT-1080 IDH1 knockdown viability, ATP luminescence, 48 h; Potency, µM (titrated, usually from 46.1 µM), most hits filed as cytotoxic
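Viability of IDH1-knockdown HT-1080 fibrosarcoma cells was assessed by CellTiter-Glo after 48 h at 37 °C with titrated compound; concentration-effect curves were classified by fit quality and response size.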
DT40 TDP1 no CPT: qHTS for Inhibitors of human tyrosyl-DNA phosphodiesterase 1 (TDP1): qHTS in cells in absence of CPT; DT40 Tdp1-/- hTDP1 cells, no CPT, ATP luminescence, 48 h; Potency, µM (series often up to 46.2 µM), most hits filed as inhibitors; actives 15% (n = 420,000); AID 686978, 2013; also: nearly all actives have a fitted effect of over 55% in size
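Chicken DT40 Tdp1-/- cells stably complemented with human TDP1 were seeded at 400 cells/well with DMSO in place of 20 nM camptothecin. After compound pinning, cells grew at least 48 hr at 37 °C; viability read by CellTiter-Glo luminescence.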
DT40 TDP1 CPT: qHTS for Inhibitors of human tyrosyl-DNA phosphodiesterase 1 (TDP1): qHTS in cells in presence of CPT. chicken DT40 Tdp1-/-;hTDP1 cells + 20 nM CPT, ATP luminescence, 48 h. actives 12% (n = 420,000). AID 686979, 2013. Potency, µM (series often up to 46.2 µM), actives largely listed as inhibitors; also: nearly all actives have a fitted effect of over 55% in size
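Cell growth measured by CellTiter-Glo luminescence after a minimum 48 h, 37 C compound exposure with 20 nM CPT in Tdp1-knockout DT40 cells stably expressing hTDP1, seeded 400/well; qHTS titration format.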
Each line names hits and unclear results; the compound was inactive in the other large screens. Shown are actives, neighbours in structure and some others; about 19% of the full set was active somewhere. Unless noted, calls follow the shape of the dose curve; as a rule, active = well fitted curve in the direction sought with a large enough effect; inconclusive = small, poorly fitted or top-dose-only effect, or another doubt; inactive = no such curve, though single readings can be large; an effect the other way counts as inactive or inconclusive.

COc1ccc(CNC(=O)c2cccc(N3CCCS3(=O)=O)c2)cc1OC	DT40 TDP1 no CPT 7.3µM, DT40 TDP1 CPT 10µM (no result: IL1B secr inh, ELG1 repair inh, HT1080NT lethal, HT1080 IDH1KD tx)
COc1ccccc1N1CCN(C(=O)CSc2nc3ccccc3c(=O)n2CC2CCCO2)CC1 (stereo not drawn)	ELG1 repair inh 23.1µM, DT40 TDP1 no CPT inconclusive, DT40 TDP1 CPT inconclusive
CCOC(=O)CN1C(=O)/C(=C/c2ccccc2Br)Oc2ccccc21	ELG1 repair inh inconclusive, DT40 TDP1 no CPT inconclusive, DT40 TDP1 CPT inconclusive
COC(=O)c1ccc(COc2ccc(Cl)cc2)o1	ELG1 repair inh inconclusive
CCOC(=O)c1ccc(NC(=O)c2nc[nH]c2C(=O)NCCCCNC(=O)c2[nH]cnc2C(=O)Nc2ccc(C(=O)OCC)cc2)cc1	ELG1 repair inh inconclusive, DT40 TDP1 no CPT 4.6µM, DT40 TDP1 CPT inconclusive
COCCCNC(=S)N1CCCN(c2nc3cc(C)ccc3cc2C#N)CC1	ELG1 repair inh 21µM, DT40 TDP1 no CPT inconclusive, DT40 TDP1 CPT inconclusive
CN1CCc2c(sc(/N=C/c3c[nH]c4ccccc34)c2C#N)C1	ELG1 repair inh inconclusive, DT40 TDP1 no CPT inconclusive, DT40 TDP1 CPT inconclusive
Cc1onc(-c2ccccc2Cl)c1C(=O)Nc1ccc(Br)cc1	HT1080NT lethal inconclusive, HT1080 IDH1KD tx inconclusive
O=C1COc2ccccc2N1Cc1ccc(Cl)cc1	DT40 TDP1 no CPT inconclusive
COc1cccc(N2CC(NC(=O)C3CC3)CC2=O)c1 (stereo not drawn)	none (no result: IL1B secr inh, ELG1 repair inh, HT1080NT lethal, HT1080 IDH1KD tx)
CCN(CC)C(=O)C1CCN(Cc2cn(C)nc2-c2ccc(Oc3ccccc3)cc2)CC1	DT40 TDP1 no CPT 21µM, DT40 TDP1 CPT inconclusive
Cc1[nH][nH]c(=O)c1C(c1c(C)[nH][nH]c1=O)c1cn(Cc2ccc(F)cc2)c2ccccc12	IL1B secr inh -101, HT1080 IDH1KD tx inconclusive, DT40 TDP1 no CPT 5.2µM, DT40 TDP1 CPT 6.5µM
O=C(NCCc1ccc(F)cc1)N[C@@H](Cc1ccccc1)C(=O)O	none
CCOC(=O)c1c(NC(=O)CN2CCCc3ccccc32)sc(C(C)=O)c1C	DT40 TDP1 no CPT 21µM, DT40 TDP1 CPT inconclusive
Cc1nnc(NC(=O)CSCc2cc(=O)c3ccc(C)c(C)c3[nH]2)s1	DT40 TDP1 no CPT inconclusive (no result: IL1B secr inh, ELG1 repair inh, HT1080NT lethal, HT1080 IDH1KD tx)
Cc1c(C(=O)Nc2ccc3nc(N4CCOCC4)sc3c2)oc2ccccc12	ELG1 repair inh 11µM, DT40 TDP1 no CPT inconclusive, DT40 TDP1 CPT 26µM
COc1ccc(NS(=O)(=O)c2ccc(C)c(C(=O)NCCCN3CCCC3=O)c2)cc1	none
O=C(CN1C(=O)CCc2cc(S(=O)(=O)N3CCOCC3)ccc21)NCc1ccc(F)cc1	none (no result: IL1B secr inh, ELG1 repair inh, HT1080NT lethal, HT1080 IDH1KD tx)
COc1ccccc1C(=O)NC(=O)Nc1ccc(-c2cc(C(F)(F)F)nn2-c2ccccc2)cc1	DT40 TDP1 no CPT 4.6µM, DT40 TDP1 CPT 5.8µM (no result: IL1B secr inh, ELG1 repair inh, HT1080NT lethal, HT1080 IDH1KD tx)
Cc1cc(C)nc(NN=C(c2ccccc2)c2ccccc2)n1	ELG1 repair inh inconclusive, DT40 TDP1 no CPT 10µM, DT40 TDP1 CPT 16µM
COc1ccc(C)cc1NC(=O)C1CCN(S(=O)(=O)c2ccc3c(c2)NC(=O)CO3)CC1	ELG1 repair inh inconclusive
COc1cccc(/C=C/C(=O)c2c(O)cc(C)oc2=O)c1O	IL1B secr inh -81, ELG1 repair inh inconclusive, DT40 TDP1 no CPT inconclusive, DT40 TDP1 CPT inconclusive
Cc1cn2c(=O)cc(COC(=O)COc3ccc(C)c(C)c3)nc2s1	none (no result: IL1B secr inh, ELG1 repair inh, HT1080NT lethal, HT1080 IDH1KD tx)
CCCCC[C@@H](/C=C/C1C(=O)C=C[C@H]1C/C=C\CCCC(=O)O)OC(C)=O (stereo partly drawn)	IL1B secr inh -77, DT40 TDP1 no CPT 23µM, DT40 TDP1 CPT 21µM (no result: ELG1 repair inh)
C[C@@H](C(=O)OCn1nnc2ccccc2c1=O)N1C(=O)C2CCCCC2C1=O (stereo partly drawn)	none
CCN1CCN(S(=O)(=O)c2ccc(Cl)c(C(=O)N(C)Cc3cccs3)c2)CC1	DT40 TDP1 no CPT inconclusive, DT40 TDP1 CPT inconclusive
Cc1c(Cl)cccc1NC(=S)N1CCCCCC1	DT40 TDP1 no CPT 18µM, DT40 TDP1 CPT inconclusive
COc1ccccc1NCC(=O)N/N=C/c1c(O)ccc2ccccc12	ELG1 repair inh inconclusive, HT1080NT lethal 15µM, HT1080 IDH1KD tx 10µM, DT40 TDP1 no CPT 2.9µM, DT40 TDP1 CPT 5.8µM
CC(=O)c1cccc(NC(=O)CCn2nc(C)c(S(=O)(=O)N(C)C)c2C)c1	DT40 TDP1 CPT inconclusive (no result: IL1B secr inh, ELG1 repair inh, HT1080NT lethal, HT1080 IDH1KD tx)
Cc1ccc(-c2nc3ccccc3o2)cc1NC(=O)C(C)Oc1ccccc1 (stereo not drawn)	none (no result: IL1B secr inh, ELG1 repair inh, HT1080NT lethal, HT1080 IDH1KD tx)
O=C(O)C/C(=C\c1cccc(NC(=O)c2ccccc2Cl)c1)c1nc2ccccc2s1	DT40 TDP1 no CPT inconclusive, DT40 TDP1 CPT inconclusive
Cc1ccc2nc(-c3ccccc3C)c(CN(CC3CCCO3)C(=O)c3cccs3)cc2c1 (stereo not drawn)	none (no result: IL1B secr inh, ELG1 repair inh, HT1080NT lethal, HT1080 IDH1KD tx)
CCN1CCN(CCCOc2ccc(Cl)cc2Br)CC1	HT1080NT lethal inconclusive, DT40 TDP1 no CPT 16µM, DT40 TDP1 CPT inconclusive
CCCCc1ccc(Nc2ncnc3c2cnn3-c2ccc(C)cc2)cc1	none (no result: IL1B secr inh, ELG1 repair inh, HT1080NT lethal, HT1080 IDH1KD tx)
CSCC[C@H](NC(=O)Nc1ccc(S(N)(=O)=O)cc1)C(=O)O	none
O=C(CSc1nccn1-c1ccccc1)N1CCc2ccccc21	none
COc1ccccc1-c1ccnc(-n2ncc(C(=O)N(C)CCc3ccccn3)c2C)n1	none (no result: IL1B secr inh, ELG1 repair inh, HT1080NT lethal, HT1080 IDH1KD tx)
COC(=O)C1CCN(Cc2ccc3c(c2)CN(C(=O)c2cc(-c4ccc(C)o4)[nH]n2)CCO3)CC1	DT40 TDP1 no CPT inconclusive, DT40 TDP1 CPT 0.082µM (no result: IL1B secr inh, ELG1 repair inh, HT1080NT lethal, HT1080 IDH1KD tx)
